From PubChem BioAssay (Tox21)
Results filed as inconclusive are left out. Where a call stands in place of a potency, no number is given. Unmarked numbers belong to inactive results. Activity calls are given as the source filed them. Calls follow the shape of the dose curve; as a rule, active = well fitted activation curve with a large enough effect in the repeat runs; inconclusive = weak or mixed curves; inactive = no such curve, though single readings can be large or run the other way.

Experiment: qHTS assay for small molecules that induce genotoxicity in human embryonic kidney cells expressing luciferase-tagged ATAD5 (AID 651632); also: nearly all actives have a fitted effect of over 15% in size
Conditions: HEK293T ATAD5-luciferase induction, 16 h; series mostly up to 83.3 µM
Text: U.S. Tox21 Program National Center for Advancing Translational Sciences [NCATS] NIH Chemical Genomics Center [NCGC] U.S. Environmental Protection Agency [EPA] National Institutes of Environmental Health Sciences [NIEHS] National Toxicology Program [NTP] U.S. Food and Drug Administration [FDA] Tox21 Assay Overview: As cancer cells divide rapidly and during every cell division they need to duplicate their genome by DNA replication. The failure to do so results in the cancer cell death. Based on this concept, many chemotherapeutic agents were developed but have limitations such as low efficacy and severe side effects etc. A new cell based assay was developed to find the compounds that effectively block DNA replication either by directly damaging DNA or by inhibiting other cellular mechanisms. Enhanced Level of Genome Instability Gene 1 (ELG1; human ATAD5) protein levels increase in response to various types of DNA damage. Using a luciferase reporter-gene tagged with ATAD5, a cell-based assay [developed by Kyungjae Myung, NHGRI, NIH] was used to measure the induction of ATAD5 in human embryonic kidney cells (HEK293T). So, increase in luciferase activity can be used to identify the compounds that cause genetic stress.
Tox21 Assay Protocol Summary: For genotoxicity screening, 2,000 cells in 5 uL/well were dispensed into white, solid-bottom 1536-well plates using a Multidrop Combi (Thermo Scientific) dispenser. Following transfer of 23 nL compound or DMSO vehicle by a pin tool, the plates were incubated 16 hr at 37C and 5% CO2. 5 ul Amplite (AAT Bioquest, Inc.) was then added to each plate and following 30 min incubation at room temperature, luciferase activity was quantified on a ViewLux CCD-based plate reader.

| Structure (SMILES) | Potency | activation |
| --- | --- | --- |
| O=S1OCC2C(CO1)C1(Cl)C(Cl)=C(Cl)C2(Cl)C1(Cl)Cl (stereo not given) | inactive |  |
| Cc1cc(C2CC2)nc(Nc2ccccc2)n1 | inactive |  |
| COc1ccc2c(c1OC)C(=O)O[C@@H]2[C@H]1c2cc3c(cc2CCN1C)OCO3 | inactive |  |
| Nc1cc(Cl)ccc1Cl | inactive |  |
| BrCCCBr | inactive |  |
| COC(=O)C(C)N(C(=O)c1ccco1)c1c(C)cccc1C (stereo not given) | inactive |  |
| O=P(Cl)(Cl)Cl | inactive |  |
| Oc1cc(Cl)c(Cl)c(Cl)c1Cl | inactive |  |
| C=CCOC(=O)c1ccccc1N | inactive |  |
| COC(=O)/C=C(\C)OP(=O)(OC)OC | inactive |  |
| O=C1C2(Cl)C3(Cl)C4(Cl)C(Cl)(Cl)C5(Cl)C3(Cl)C1(Cl)C5(Cl)C24Cl (stereo not given) | inactive |  |
| O=S(=O)(O)F | inactive |  |
| CC(Cc1ccc2c(c1)OCO2)NO (stereo not given) | inactive |  |
| ClSC(Cl)(Cl)Cl | inactive |  |
| Cc1ccc2cc3c(ccc4ccccc43)c3c2c1CC3 | inactive |  |
| CCOP(=S)(OCC)Oc1cc(C)nc(N(CC)CC)n1 | inactive |  |
| CN(C)CCc1c[nH]c2ccccc12 | inactive |  |
| CCC1(CC)C(=O)N=C(O)NC1=O | inactive |  |
| CCOC(=O)Cc1ccccc1 | inactive |  |
| CNC(C)(C)Cc1ccccc1 | inactive |  |

| Structure (SMILES) | Potency | activation |
| --- | --- | --- |
| CO/N=C(/C1=NOCCO1)c1ccccc1Oc1ncnc(Oc2ccccc2Cl)c1F | inactive |  |
| CCCCC/C=C\C/C=C\C/C=C\C/C=C\CCCC(=O)NCC(=O)O |  | -2.3% [at 8.08 µM] |
| COc1cnc(OC)n2nc(NS(=O)(=O)c3c(OCC(F)F)cccc3C(F)(F)F)nc12 | inactive |  |
| CCC[CH2][Sn]([CH2]CCC)([O]C(C)=O)[O]C(C)=O | inactive |  |
| ClC(Cl)C(Cl)(Cl)Cl | inactive |  |
| O=[N+]([O-])c1ccccc1-c1ccccc1 | inactive |  |
| C=CC(=O)[O][Sn]([CH2]CCC)([CH2]CCC)[CH2]CCC | inactive |  |
| CCCCCON=O | inactive |  |
| CN1CCc2cc(Cl)c(O)cc2[C@H]2c3ccccc3CC[C@@H]21 | inactive |  |
| CCNc1nc(NC(C)C(C)C)nc(SC)n1 (stereo not given) | inactive |  |
| CSC1=N[C@@](C)(c2ccccc2)C(=O)N1Nc1ccccc1 | inactive |  |
| Oc1cc(Cl)cc(Cl)c1 | inactive |  |
| Cc1c([N+](=O)[O-])cc2c(c1[N+](=O)[O-])C(C)(C)CC2(C)C | inactive |  |
| Cc1ccccc1OP(=O)(Oc1ccccc1C)Oc1ccccc1C | inactive |  |
| C[C@]12C/C(=C/O)C(=O)C[C@@H]1CC[C@@H]1[C@@H]2CC[C@@]2(C)[C@H]1CC[C@]2(C)O | inactive |  |
| CCC[CH2][Sn]([CH2]CCC)([CH2]CCC)[O][Sn]([CH2]CCC)([CH2]CCC)[CH2]CCC |  | -11.2% [at 8.08 µM] |
| C#CC1(O)CCCCC1 | inactive |  |
| Cc1c([N+](=O)[O-])c(C)c([N+](=O)[O-])c(C(C)(C)C)c1[N+](=O)[O-] | inactive |  |
| CNC(=O)/C=C(\C)OP(=O)(OC)OC | inactive |  |
| CC1(C)C(C=C(Cl)Cl)C1C(=O)OC(C#N)c1ccc(F)c(Oc2ccccc2)c1 (stereo not given) | inactive |  |
